Only some compounds are listed: those with a hit (about 0.36% of all), similar ones and a draw of the others.
AID504770: growth inhibitors of E. coli YBA685 in a screen for V. cholerae RctB (chromosome II replication) inhibitors; actives 0.27% (n = 130,000); z-score (concentration not given with the values); E. coli YBA685 rctB-dependent plasmid, OD600 growth, 3 h; stronger effect = lower value; AID 504770; in the data active means z-score below about -2, passing the limit was not always enough
Ba CapD inh: CapD enzyme inhibition. purified CapD enzyme, fluorescence intensity read-out; stronger effect = lower value. z-score (no concentration beside the values). actives 0.23% (n = 140,000); in the data active means z-score mostly below about -2.9, no sharp cut-off; inactive means mostly above about -1.9
An asterisk follows results filed as active; . = not tested or not shown; ! = not active in a repeat.

SMILES	AID504770	Ba CapD inh
CCOc1ccc2nc(SC3CC(=O)N(c4ccc(OC)cc4)C3=O)nc(C)c2c1 (centres undefined)	.	8.2
CCCc1cc(N)on1	-1.9	.
O=C(/C=C/c1ccc2c(c1)OCO2)NCc1ccccc1	-0.95	.
Cc1nc2sccn2c(=O)c1S(=O)(=O)N1CCc2ccccc21	-0.3	-3.2
CCc1ccc(-n2nnc(S(=O)(=O)c3ccc(CC)cc3)c2N)cc1	0.4	-0.53
c1ccc2sc3c(-c4ccncc4)sc4ccccc4[nH]c-3nc2c1	-0.4	-4.1*
O=C(O)c1ccccc1-c1ccc(-c2cc(C(=O)O)c3cc(F)ccc3n2)o1	-2.7*	-0.85
CCc1ccccc1NC(=O)CN1CCNCC1	-0.9	.
COc1cc(/C(N)=N/O)cc(OC)c1OC	-0.1	0.53
C=C(C)c1ccccc(=O)c1O	-5*	-3.1
COc1nonc1NC(C)=O	0.45	-0.045
CCOc1ccc(/C=C2/C(=O)N(C)C(=S)N2CC(=O)OC)c(OCC)c1	1.5	0.29
O=C1CS/C(=N\NC(=S)NCc2ccco2)N1	0.1	.
COc1ccc(C(=O)NCc2nc3ccccc3n2CC(C)C)cc1OC	0.95	-0.38
CC(C)CCNC(=O)C1CCN(Cc2ccccc2Cl)CC1	-0.85	.
Cc1ccc2cc3cc(C(=O)NCCC4=CCCCC4)oc3nc2c1	0.15	2.1
Cc1ccc(NC(=O)COc2cccc3c2CCNC3=O)cc1Cl	-0.5	.
CCCn1c(/N=C/c2c[nH]c3ccccc23)nc2ccccc21	-1.6	-4.1*
O=C1/C(=C\O)CCc2occc21	-0.1	-8.1*
Cc1ccc(C)c(N2CCN(C(=O)CN(C)S(=O)(=O)c3ccc4[nH]c(=O)oc4c3)CC2)c1	-0.4	0.73
CC1=CC(=O)c2ccccc2C1=O	0.65	0.15
COc1ccccc1NC(=O)C1CCN(C(=O)c2ccccc2)CC1	-0.35	.
CC1Cc2ccccc2N1C(=O)Cn1c(-c2cccnc2)ccc(C#N)c1=O (centres undefined)	-0.65	.
CN(C)c1nc(-c2ccccc2)c(CC(=O)O)s1	0	.
O=C1C=CC(=O)N1Cc1cccs1	-4.2*	-0.51
SMILES	AID504770	Ba CapD inh
O=C(Nc1ccccc1)c1csc2ccc(Cl)cc12	1.4	-0.8
O=C(N[C@@H](CO)[C@H](O)c1ccc([N+](=O)[O-])cc1)C(Cl)Cl	-2.7*	.
O=C(NN1S(=O)(=O)c2ccccc2S1(=O)=O)c1ccco1	.	-5.7*
CNC(=O)c1cc(-c2ccc(OC)cc2)nc2ccccc12	-0.75	.
COc1ccccc1C(=O)N1CCN(c2ccccc2)CC1	.	-0.53
Cn1ncc(Br)c1N1C(=O)C=CC1=O	-3*	-0.25
CC(C)(C)c1cc(SCCC#N)cc(C(C)(C)C)c1O	-2.2*	0.17
O=C(CCCCl)O/N=C1\C(=O)N(Cc2ccc(Cl)cc2)c2ccccc21	.	-0.77
O=C(OCc1cccc(Cl)c1)N1CCN(Cc2ccccc2OCc2ccccc2)CC1	.	0.17
COC(=O)/C(C#N)=C/c1ccc(C)o1	-0.35	-1.4
Cc1ccc(C=C2C(=O)NC(=O)NC2=O)cc1	-4.7*	-0.43
COC(=O)c1ccc2c(c1)NC(=O)c1ccccc1S2	-0.7	-0.025
COc1ccc(OC)c(/C=C2/SC(=S)N(CC(=O)O)C2=O)c1	.	-2.3
O=C(CCc1ccccc1)OCc1nnc(-c2ccc(Br)cc2)o1	-0.35	.
CCc1ccc(C(=O)c2cc3ccc(O)cc3oc2=O)cc1	-1	-3.6
CCOC(=O)c1sc(COc2ccccc2OC)nc1C	3	-2.7*
CC1(C)C(=O)N(c2cccc(Cl)c2)C(=O)C1(C)C	-1.1	0.47
CCOC(=O)C1=NN(c2ccc(C)cc2)C2(S1)SC(c1ccccc1)(c1ccccc1)c1ccccc12 (centres undefined)	.	-0.065
COc1ccc(CCNC(=O)C(c2ccccc2)c2ccccc2)cc1OC	-0.6	0.32
O=C1C=CC(=O)N1c1ccc2c(c1)OCO2	-2*	.
CCc1ccc2c(c1)S(=O)(=O)C(C(F)(F)F)CO2 (centres undefined)	2.5	-6.6*
O=C1OC(CN2CCOCC2)CN1N=Cc1ccc([N+](=O)[O-])o1 (centres undefined)	.	0.015
CC(CCCC(C)(C)O)CC1OCC(C)O1 (centres undefined)	0.85	-0.07
CC(=O)Nc1ccc(C(C)(C)C)cc1	.	-0.66
CCn1c2ccccc2c2cc(CN3CCN(S(=O)(=O)c4ccc(OC)c(OC)c4)CC3)ccc21	.	21
SMILES	AID504770	Ba CapD inh
CCN(CC)c1ccc(CNc2ccc3c(c2)ncn3C(C)(C)C)cc1	0.55	-4.6*
Cc1ccc(C(=O)N2CCCC2)cc1NC1=NC2CS(=O)(=O)CC2S1 (centres undefined)	0.25	-0.05
Cc1c(C(=O)/C=C/N(C)C)nnn1-c1ccccc1	-0.75	-5.5*
Cc1noc(/C=C/N2CCOCC2)c1S(=O)(=O)N(C)CC(=O)NC1CCCCC1	0.7	-5.5*
Cc1ccc(Cl)cc1-n1c(=O)cc(N2CC(C)OC(C)C2)[nH]c1=O (centres undefined)	2.3	-0.78
OCCn1c(-c2ccccc2)nc2ccccc21	1	2.4
O=C(NNc1ccc(Br)cc1Br)C(O)(c1ccc(Cl)cc1)c1ccc(Cl)cc1	.	0.21
CC1(c2ccccc2)NC(=O)NC1=O (centres undefined)	-0.3	.
Cc1ccc(S(=O)(=O)c2nc(Nc3nccs3)sc2Cl)cc1	0.3	-5.1*
O=S(=O)(Nc1ccc(S(=O)(=O)N(C2CC2)C2CCN(Cc3ccccc3)CC2)cc1)c1cccc(C(F)(F)F)c1	.	-0.24
COc1ccc(-n2c(C(C)N3CCCCC3)n[nH]c2=S)cc1 (centres undefined)	-5.2*	.
Cc1nn(-c2ccccc2)nc1CNS(=O)(=O)c1cccs1	-3.3*	-0.15
CCSc1nnc(-c2cccc(S(=O)(=O)N3CCOCC3)c2)n1C1CCCC1	-0.75	.
C[CH2][Hg][S]c1ccccc1C(=O)O	-5.4*	-0.42
CN(C)[C@@H]1C(=O)C(C(N)=O)=C(O)[C@@]2(O)C(=O)C3=C(O)c4c(O)cccc4[C@@](C)(O)[C@H]3[C@H](O)[C@@H]12	-3.9*	0.05
Cc1cc(C)c(S(=O)(=O)N(CCC(C)C)S(=O)(=O)c2ccccc2C#N)c(C)c1	-4.1*	.
O=C1OCCN1/N=C/c1ccc([N+](=O)[O-])o1	-4.3*	-0.03
Cc1ccc(C2CC(=O)C=C(Nc3ncn[nH]3)C2)cc1 (centres undefined)	0.95	.
CCOC(=O)c1sc2nc(CNC(C)C)nc(NC(C)C)c2c1C	-0.75	.
O=C(CC(c1cccs1)N1Cc2ccccc2C1=O)NCc1ccc(CN2CCOCC2)o1 (centres undefined)	-0.25	0.56
Cc1cc(Cl)cc(C)c1OCCn1ccnc1	0.85	-0.81
CNc1ccccc1C(N)=O	.	75
CSc1nc2c(=S)[nH]c(=S)[nH]c2s1	-1.1	-5.5*
Cc1cc2ncc(-c3ccccc3)nc2cc1C	-0.9	2

Screens deposited in PubChem BioAssay by ICCB-Longwood Screening Facility, Harvard Medical School.
